Assay in all cases: DAPPL (digital affinity profiling via proximity ligation, sequencing); 10 mM Tris-HCl pH 7.5, 50 mM NaCl, 1 mM DTT, 4% glycerol, room temperature, 30 min; GST-TFs on glutathione beads, 16-mer random dsDNA library, 0.1% formaldehyde crosslink after washing; high values mean tight binding
One assay has as its target T1, FEV (Homo sapiens, UniProt Q99581 1-238).
T1 sequence: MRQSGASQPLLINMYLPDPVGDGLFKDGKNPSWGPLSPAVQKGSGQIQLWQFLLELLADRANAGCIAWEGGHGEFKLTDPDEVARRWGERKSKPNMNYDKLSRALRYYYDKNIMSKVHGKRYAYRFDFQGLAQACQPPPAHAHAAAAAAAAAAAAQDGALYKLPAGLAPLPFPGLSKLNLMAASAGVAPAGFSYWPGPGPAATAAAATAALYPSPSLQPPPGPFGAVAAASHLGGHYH
The following applies: protein: recombinant; tags: N-terminal GST; dsDNA, one strand shown. Summed up:
(§1)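 Binding signal is given per hexamer as its read frequency for a factor divided by its frequency in the tag-only sample. GST-fused human transcription factors were expressed in yeast, captured on glutathione beads, barcoded with DNA and pooled with that sample, then incubated with 200 nmole of a 16-mer random double-stranded DNA library in Tris/NaCl/DTT/glycerol buffer for 30 min at room temperature. The pools were then washed, crosslinked, proximity-ligated, amplified by PCR and sequenced on an Illumina NextSeq500.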

The next assay deals with ETV5 (Homo sapiens, UniProt P41161 1-510). The following applies: protein: recombinant; tags: N-terminal GST; dsDNA, one strand shown. Summed up:
as §1

For the next assay, the target named is HSF1 (Homo sapiens, UniProt Q00613 1-529). The following applies: protein: recombinant; tags: N-terminal GST; chain copies: 3; dsDNA, one strand shown. Summed up: as §1
The target of another assay is T2, SPIC (Homo sapiens, UniProt Q8N5J4 1-248).
T2 sequence: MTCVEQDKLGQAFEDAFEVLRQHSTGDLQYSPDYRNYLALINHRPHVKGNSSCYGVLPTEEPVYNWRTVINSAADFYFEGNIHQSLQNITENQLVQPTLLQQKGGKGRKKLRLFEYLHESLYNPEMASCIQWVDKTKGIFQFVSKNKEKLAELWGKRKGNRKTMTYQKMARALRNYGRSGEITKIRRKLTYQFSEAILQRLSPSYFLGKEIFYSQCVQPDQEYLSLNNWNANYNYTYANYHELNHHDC
The following applies: protein: recombinant; tags: N-terminal GST; dsDNA, one strand shown. Summed up: as §1

In another assay the target is ELF4 (Homo sapiens, UniProt Q99607 1-663). Particulars: protein: recombinant; tags: N-terminal GST; dsDNA, one strand shown. Summed up:
as §1

Another assay concerns the target T3, ELK4 (Homo sapiens, UniProt P28324-2 1-405).
T3 sequence: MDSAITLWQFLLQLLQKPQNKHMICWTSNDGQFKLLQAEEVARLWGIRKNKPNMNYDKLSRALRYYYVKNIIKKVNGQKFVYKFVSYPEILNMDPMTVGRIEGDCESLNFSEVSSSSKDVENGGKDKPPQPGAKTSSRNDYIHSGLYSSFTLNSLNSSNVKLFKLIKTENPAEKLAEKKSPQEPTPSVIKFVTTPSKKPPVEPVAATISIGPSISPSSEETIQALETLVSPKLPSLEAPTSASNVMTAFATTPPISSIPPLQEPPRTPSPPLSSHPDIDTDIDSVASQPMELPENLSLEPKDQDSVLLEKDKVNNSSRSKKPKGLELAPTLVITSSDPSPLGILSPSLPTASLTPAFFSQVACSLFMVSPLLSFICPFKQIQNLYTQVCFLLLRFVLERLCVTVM
Particulars: protein: recombinant; tags: N-terminal GST; dsDNA, one strand shown. Summed up: as §1

For another assay, the target named is T4, ETV2 (Homo sapiens, UniProt O00321 1-342).
T4 sequence: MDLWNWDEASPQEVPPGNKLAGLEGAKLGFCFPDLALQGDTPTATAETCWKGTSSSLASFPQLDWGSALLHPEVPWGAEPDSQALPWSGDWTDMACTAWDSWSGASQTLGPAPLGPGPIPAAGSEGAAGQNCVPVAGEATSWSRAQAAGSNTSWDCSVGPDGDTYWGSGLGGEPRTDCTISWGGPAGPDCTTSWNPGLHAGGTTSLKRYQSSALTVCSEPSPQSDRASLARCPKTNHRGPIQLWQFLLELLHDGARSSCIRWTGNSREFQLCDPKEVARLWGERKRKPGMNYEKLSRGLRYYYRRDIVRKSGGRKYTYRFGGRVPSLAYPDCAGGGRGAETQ
The following applies: protein: recombinant; tags: N-terminal GST; dsDNA, one strand shown. Summed up:
as §1

The target in a further assay is T5, ELF3 (Homo sapiens, UniProt P78545 1-371).
T5 sequence: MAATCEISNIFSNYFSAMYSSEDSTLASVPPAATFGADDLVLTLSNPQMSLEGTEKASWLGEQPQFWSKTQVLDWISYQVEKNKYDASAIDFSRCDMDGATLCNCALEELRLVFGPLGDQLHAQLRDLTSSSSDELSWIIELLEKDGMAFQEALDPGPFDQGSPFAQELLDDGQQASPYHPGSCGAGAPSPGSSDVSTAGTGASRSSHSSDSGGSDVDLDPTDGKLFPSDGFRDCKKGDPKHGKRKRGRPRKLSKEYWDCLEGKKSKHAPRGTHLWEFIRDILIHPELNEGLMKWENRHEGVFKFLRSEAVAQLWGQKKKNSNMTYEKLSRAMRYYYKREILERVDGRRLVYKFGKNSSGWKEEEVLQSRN
Particulars: protein: recombinant; tags: N-terminal GST; dsDNA, one strand shown. Summed up:
as §1

The next assay addresses CRX (Homo sapiens, UniProt O43186 1-299). Particulars: protein: recombinant; tags: N-terminal GST; dsDNA, one strand shown. Summed up: as §1
The next assay concerns the target ETV1 (Homo sapiens, UniProt P50549 1-477). The following applies: protein: recombinant; tags: N-terminal GST; dsDNA, one strand shown. Summed up:
as §1

For the next assay, the target named is T6, ERF (Homo sapiens, UniProt P50548 1-548).
T6 sequence: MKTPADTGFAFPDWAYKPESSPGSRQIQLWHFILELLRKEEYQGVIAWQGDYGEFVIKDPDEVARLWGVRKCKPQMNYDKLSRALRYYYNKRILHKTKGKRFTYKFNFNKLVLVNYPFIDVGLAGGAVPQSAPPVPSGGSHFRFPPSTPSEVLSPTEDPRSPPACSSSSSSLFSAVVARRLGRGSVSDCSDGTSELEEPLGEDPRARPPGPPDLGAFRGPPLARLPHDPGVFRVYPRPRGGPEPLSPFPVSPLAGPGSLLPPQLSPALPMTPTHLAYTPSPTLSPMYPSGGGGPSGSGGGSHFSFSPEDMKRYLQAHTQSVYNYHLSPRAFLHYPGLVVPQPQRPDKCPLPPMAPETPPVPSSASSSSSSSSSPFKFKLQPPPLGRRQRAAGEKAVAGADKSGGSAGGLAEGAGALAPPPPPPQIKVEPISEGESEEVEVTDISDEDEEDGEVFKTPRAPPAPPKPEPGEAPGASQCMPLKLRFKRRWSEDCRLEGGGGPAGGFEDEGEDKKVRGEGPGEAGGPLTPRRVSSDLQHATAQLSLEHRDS
Particulars: protein: recombinant; tags: N-terminal GST; dsDNA, one strand shown. Summed up:
as §1

In a further assay the target is T7, ETV3L (Homo sapiens, UniProt Q6ZN32 1-361).
T7 sequence: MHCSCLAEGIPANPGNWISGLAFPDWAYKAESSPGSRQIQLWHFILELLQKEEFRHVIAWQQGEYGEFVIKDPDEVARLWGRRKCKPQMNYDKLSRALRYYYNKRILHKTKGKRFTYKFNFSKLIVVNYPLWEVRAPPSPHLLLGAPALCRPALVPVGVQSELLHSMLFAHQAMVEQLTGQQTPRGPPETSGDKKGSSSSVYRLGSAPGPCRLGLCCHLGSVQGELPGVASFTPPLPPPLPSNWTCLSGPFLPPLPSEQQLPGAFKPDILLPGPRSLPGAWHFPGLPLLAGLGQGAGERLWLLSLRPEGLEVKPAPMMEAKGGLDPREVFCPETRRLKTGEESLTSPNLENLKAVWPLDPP
The following applies: protein: recombinant; tags: N-terminal GST; dsDNA, one strand shown. Summed up: as §1

Another assay concerns the target T8, ETS2 (Homo sapiens, UniProt P15036 1-469).
T8 sequence: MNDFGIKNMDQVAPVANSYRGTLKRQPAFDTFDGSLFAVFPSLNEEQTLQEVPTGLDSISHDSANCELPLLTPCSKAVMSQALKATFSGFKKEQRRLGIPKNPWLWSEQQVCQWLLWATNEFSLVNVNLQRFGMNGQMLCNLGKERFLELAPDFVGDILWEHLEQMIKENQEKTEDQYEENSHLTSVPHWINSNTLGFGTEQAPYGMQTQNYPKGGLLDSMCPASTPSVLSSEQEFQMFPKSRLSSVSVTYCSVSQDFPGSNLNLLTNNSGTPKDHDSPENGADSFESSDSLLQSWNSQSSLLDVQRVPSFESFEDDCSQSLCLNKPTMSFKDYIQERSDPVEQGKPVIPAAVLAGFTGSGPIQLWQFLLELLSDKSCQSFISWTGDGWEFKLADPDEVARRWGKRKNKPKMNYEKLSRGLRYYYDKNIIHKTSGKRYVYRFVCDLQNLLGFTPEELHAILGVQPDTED
Particulars: protein: recombinant; tags: N-terminal GST; dsDNA, one strand shown. Summed up:
as §1

The target in the next assay is T9, SPDEF (Homo sapiens, UniProt O95238 1-335).
T9 sequence: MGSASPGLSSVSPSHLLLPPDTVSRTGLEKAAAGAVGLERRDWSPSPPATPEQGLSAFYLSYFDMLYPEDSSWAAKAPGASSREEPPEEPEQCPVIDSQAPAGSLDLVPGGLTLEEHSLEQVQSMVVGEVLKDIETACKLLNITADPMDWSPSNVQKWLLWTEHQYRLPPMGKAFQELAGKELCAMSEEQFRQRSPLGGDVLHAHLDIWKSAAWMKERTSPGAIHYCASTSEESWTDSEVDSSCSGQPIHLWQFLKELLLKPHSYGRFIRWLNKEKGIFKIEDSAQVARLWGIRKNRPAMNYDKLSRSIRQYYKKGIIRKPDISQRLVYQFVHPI
The following applies: protein: recombinant; tags: N-terminal GST; dsDNA, one strand shown. Summed up: as §1

In a further assay the target is T10, ETV7 (Homo sapiens, UniProt Q9Y603 1-341).
T10 sequence: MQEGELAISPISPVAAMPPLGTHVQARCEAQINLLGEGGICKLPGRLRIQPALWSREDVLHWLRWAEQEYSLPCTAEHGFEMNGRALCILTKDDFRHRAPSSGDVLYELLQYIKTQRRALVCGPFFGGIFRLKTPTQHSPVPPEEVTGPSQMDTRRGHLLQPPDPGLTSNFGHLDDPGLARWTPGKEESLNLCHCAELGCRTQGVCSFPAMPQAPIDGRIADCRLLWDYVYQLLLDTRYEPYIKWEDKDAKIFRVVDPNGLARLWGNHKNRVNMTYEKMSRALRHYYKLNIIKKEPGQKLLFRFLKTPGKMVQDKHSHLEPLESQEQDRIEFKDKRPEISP
Particulars: protein: recombinant; tags: N-terminal GST; dsDNA, one strand shown. Summed up: as §1

A further assay concerns the target T11, ELF5 (Homo sapiens, UniProt Q9UKW6-2 1-255).
T11 sequence: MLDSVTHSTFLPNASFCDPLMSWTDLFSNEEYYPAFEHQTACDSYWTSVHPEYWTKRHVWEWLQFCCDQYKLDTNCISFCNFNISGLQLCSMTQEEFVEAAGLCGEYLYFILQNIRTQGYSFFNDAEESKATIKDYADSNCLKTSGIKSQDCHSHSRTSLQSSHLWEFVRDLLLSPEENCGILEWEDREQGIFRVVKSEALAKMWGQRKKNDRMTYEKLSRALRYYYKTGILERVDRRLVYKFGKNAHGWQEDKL
The following applies: protein: recombinant; tags: N-terminal GST; dsDNA, one strand shown. Summed up:
as §1

The next assay has as its target T12, ETV3 (Homo sapiens, UniProt P41162-2 1-143).
T12 sequence: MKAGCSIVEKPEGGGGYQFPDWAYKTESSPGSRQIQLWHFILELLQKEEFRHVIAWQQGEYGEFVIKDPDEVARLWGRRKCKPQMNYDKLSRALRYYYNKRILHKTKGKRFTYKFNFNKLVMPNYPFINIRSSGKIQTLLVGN
The following applies: protein: recombinant; tags: N-terminal GST; dsDNA, one strand shown. Summed up: as §1

The target in another assay is ETV6 (Homo sapiens, UniProt P41212 1-452). The following applies: protein: recombinant; tags: N-terminal GST; dsDNA, one strand shown. Summed up:
as §1

Sequence of HSF1 (Q00613 whole entry): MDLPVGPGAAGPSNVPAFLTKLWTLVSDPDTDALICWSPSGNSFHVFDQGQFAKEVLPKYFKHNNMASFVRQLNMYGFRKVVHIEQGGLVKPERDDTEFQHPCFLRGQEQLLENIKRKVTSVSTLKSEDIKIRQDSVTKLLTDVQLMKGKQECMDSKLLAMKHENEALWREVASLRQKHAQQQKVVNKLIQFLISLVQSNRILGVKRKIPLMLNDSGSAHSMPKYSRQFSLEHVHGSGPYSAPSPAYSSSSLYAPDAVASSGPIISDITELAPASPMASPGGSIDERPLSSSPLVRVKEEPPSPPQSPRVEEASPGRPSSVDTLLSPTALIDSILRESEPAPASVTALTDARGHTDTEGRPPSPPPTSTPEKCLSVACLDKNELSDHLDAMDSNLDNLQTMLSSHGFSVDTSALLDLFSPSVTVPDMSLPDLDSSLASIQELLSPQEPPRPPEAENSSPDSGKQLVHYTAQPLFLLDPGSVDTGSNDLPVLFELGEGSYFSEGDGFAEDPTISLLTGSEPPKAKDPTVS
Sequence of ETV6 (P41212 whole entry): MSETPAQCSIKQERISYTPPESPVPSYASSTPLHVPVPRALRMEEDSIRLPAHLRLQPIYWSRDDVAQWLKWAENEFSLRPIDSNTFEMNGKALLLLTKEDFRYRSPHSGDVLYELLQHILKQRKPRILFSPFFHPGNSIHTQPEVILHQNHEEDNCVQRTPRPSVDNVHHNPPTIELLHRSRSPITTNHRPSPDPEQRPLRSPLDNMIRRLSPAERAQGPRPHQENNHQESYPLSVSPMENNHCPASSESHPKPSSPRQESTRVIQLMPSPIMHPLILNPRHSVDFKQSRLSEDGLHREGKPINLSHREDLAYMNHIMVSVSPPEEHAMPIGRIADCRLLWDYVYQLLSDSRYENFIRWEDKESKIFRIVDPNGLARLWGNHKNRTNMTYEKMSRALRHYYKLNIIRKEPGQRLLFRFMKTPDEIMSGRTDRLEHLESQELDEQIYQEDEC
Sequence of ETV5 (P41161 whole entry): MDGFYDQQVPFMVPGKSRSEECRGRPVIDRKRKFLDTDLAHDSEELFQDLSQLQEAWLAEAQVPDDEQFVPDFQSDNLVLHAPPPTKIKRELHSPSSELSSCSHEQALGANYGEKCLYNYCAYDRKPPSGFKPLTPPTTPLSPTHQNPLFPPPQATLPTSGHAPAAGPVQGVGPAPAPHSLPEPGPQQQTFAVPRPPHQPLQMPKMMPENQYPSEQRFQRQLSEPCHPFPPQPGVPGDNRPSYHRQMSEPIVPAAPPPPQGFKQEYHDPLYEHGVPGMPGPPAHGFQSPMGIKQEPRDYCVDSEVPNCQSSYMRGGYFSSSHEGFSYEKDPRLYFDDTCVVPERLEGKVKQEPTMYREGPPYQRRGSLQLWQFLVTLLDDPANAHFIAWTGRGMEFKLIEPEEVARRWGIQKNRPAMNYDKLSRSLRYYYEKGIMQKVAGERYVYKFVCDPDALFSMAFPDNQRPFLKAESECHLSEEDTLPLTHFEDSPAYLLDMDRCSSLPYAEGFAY
Sequence of CRX (O43186 whole entry): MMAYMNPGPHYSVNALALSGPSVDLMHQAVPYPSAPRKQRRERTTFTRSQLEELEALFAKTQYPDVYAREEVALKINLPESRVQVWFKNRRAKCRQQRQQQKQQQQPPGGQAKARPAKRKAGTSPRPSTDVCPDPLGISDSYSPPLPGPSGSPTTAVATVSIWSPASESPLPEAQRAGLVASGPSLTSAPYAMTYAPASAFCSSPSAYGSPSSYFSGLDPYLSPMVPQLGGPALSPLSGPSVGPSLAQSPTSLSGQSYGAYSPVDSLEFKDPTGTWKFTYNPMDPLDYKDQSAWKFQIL
Sequence of ETV1 (P50549 whole entry): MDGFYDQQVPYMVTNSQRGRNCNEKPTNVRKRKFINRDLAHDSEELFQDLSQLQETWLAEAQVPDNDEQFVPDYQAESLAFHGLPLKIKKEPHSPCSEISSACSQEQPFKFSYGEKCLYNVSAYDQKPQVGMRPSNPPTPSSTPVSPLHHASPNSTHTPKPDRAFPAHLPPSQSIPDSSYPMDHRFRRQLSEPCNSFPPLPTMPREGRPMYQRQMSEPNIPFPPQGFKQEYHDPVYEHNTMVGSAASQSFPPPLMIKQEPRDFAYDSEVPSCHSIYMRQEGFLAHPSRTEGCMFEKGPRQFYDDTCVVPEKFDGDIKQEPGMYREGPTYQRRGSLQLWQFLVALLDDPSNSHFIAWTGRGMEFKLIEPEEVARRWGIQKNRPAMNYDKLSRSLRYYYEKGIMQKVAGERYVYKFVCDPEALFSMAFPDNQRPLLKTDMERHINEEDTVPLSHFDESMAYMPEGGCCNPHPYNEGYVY
Sequence of ELF4 (Q99607 whole entry): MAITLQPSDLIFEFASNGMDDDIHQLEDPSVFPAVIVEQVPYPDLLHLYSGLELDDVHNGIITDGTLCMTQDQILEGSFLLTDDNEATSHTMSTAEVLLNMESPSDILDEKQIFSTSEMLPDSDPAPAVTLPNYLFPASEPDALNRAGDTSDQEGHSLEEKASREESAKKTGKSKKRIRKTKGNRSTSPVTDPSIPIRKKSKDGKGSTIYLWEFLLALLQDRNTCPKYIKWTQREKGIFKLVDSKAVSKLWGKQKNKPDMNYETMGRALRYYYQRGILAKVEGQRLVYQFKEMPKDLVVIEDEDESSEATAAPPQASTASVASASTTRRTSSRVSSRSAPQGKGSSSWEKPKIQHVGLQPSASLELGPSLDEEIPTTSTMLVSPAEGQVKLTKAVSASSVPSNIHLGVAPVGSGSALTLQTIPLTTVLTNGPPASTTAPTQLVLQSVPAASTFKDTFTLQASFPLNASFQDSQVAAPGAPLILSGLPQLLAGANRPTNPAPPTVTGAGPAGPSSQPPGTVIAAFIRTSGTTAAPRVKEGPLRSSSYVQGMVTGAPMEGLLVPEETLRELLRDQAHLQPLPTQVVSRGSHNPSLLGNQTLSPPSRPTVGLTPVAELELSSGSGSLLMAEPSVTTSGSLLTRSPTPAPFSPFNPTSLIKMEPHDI

For GTTGCT, the binding signal with FEV is 1.18 fold enrichment (6-mer frequency, TF over GST control); with ETV5, 1.28 fold enrichment (6-mer frequency, TF over GST control); with HSF1, 1.09 fold enrichment (6-mer frequency, TF over GST control); with SPIC, 1.28 fold enrichment (6-mer frequency, TF over GST control); with ELF4, 1.27 fold enrichment (6-mer frequency, TF over GST control); with ELK4, 1.33 fold enrichment (6-mer frequency, TF over GST control). The binding signal with ETV2 is 1.26 fold enrichment (6-mer frequency, TF over GST control); with ELF3, 1.16 fold enrichment (6-mer frequency, TF over GST control); in the assay with CRX, 1.06 fold enrichment (6-mer frequency, TF over GST control); in the assay with ETV1, 1.38 fold enrichment (6-mer frequency, TF over GST control); in the assay with ERF, 1.27 fold enrichment (6-mer frequency, TF over GST control); in the assay with ETV3L, 1.26 fold enrichment (6-mer frequency, TF over GST control). Further, the binding signal in the assay with ETS2 is 1.22 fold enrichment (6-mer frequency, TF over GST control); with SPDEF, 1.27 fold enrichment (6-mer frequency, TF over GST control); with ETV7 it was 1.38 fold enrichment (6-mer frequency, TF over GST control); with ELF5, 1.27 fold enrichment (6-mer frequency, TF over GST control); with ETV3, 1.51 fold enrichment (6-mer frequency, TF over GST control); with ETV6, 1.29 fold enrichment (6-mer frequency, TF over GST control).

The values are drawn from publication PMC7862700, “An all-to-all approach to the identification of sequence-specific readers for epigenetic DNA modifications on cytosine”.
